Measurements reported in PubChem BioAssay AID1159580 (chemical genetic matrix, 2015).
Out of some 5,500 compounds screened, about 2,000 (36%) were called active. About 18% were inconclusive and are not listed. Cut-off read from the data, not from the text of the source: active = normalized growth mostly below about 0.91 (no sharp cut-off); inconclusive = no clear call, values can overlap the other calls; inactive = mostly above about 0.92. This is one part of the list.

Assay: chemical genetic growth profiling, strain panel (AID 1159580);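 note: tested at 20 µM; growth read once vehicle control cultures reached saturation at 30 °C; 1 = growth at the plate median or of vehicle wells; lower values mean less growth of the strain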
Settings: growth OD
[1] = S. cerevisiae deletion strains, locus YAL040C, strain CLN3, stronger effect = lower value
[2] = S. cerevisiae deletion strains, locus YCL061C, strain MRC1 (second series), stronger effect = lower value
[3] = S. cerevisiae deletion strains, locus YER002W, strain NOP16, stronger effect = lower value
[4] = S. cerevisiae deletion strains, locus YGR229C, strain SMI1, stronger effect = lower value
[5] = S. cerevisiae deletion strains, locus YMR263W, strain SAP30, stronger effect = lower value
[6] = S. cerevisiae deletion strains, locus YMR307W, strain GAS1, stronger effect = lower value
[7] = S. cerevisiae deletion strains, locus YNL175C, strain NOP13, stronger effect = lower value
[8] = S. cerevisiae deletion strains, locus YNL197C, strain WHI3, stronger effect = lower value
[9] = S. cerevisiae deletion strains, locus YNL224C, strain SQS1, stronger effect = lower value
[10] = S. cerevisiae deletion strains, locus YOR083W, strain WHI5 (second series), stronger effect = lower value
[11] = S. cerevisiae deletion strains, locus YAL013W, strain DEP1, stronger effect = lower value

Measured: normalized growth

CNCC(O)c1ccc(O)c(O)c1 (configuration not stated)
inactive: [1] 1.08 | [2] 1 | S. cerevisiae deletion strains, locus YDR363W, strain ESC2, stronger effect = lower value 1.01 | [3] 1 | S. cerevisiae deletion strains, locus YGR078C, strain PAC10, stronger effect = lower value 1.02 | [4] 0.982 | S. cerevisiae deletion strains, locus YJR075W, strain HOC1, stronger effect = lower value 1 | [5] 1.01 | [6] 1 | [7] 0.994 | [8] 0.998 | [9] 1.02 | [10] 1.02

CCOC(=O)C1(O)Oc2cc(OC)cc(OC)c2C(=O)C1c1ccccc1 (configuration not stated)
inactive: [11] 0.969 | S. cerevisiae deletion strains, locus YBR229C, strain ROT2, stronger effect = lower value 1.01 | S. cerevisiae deletion strains, locus YCL029C, strain bik1, stronger effect = lower value 0.996 | S. cerevisiae deletion strains, locus YDL035C, strain GPR1, stronger effect = lower value 0.984 | S. cerevisiae deletion strains, locus YDL074C, strain BRE1, stronger effect = lower value 0.947 | S. cerevisiae deletion strains, locus YDL101C, strain DUN1, stronger effect = lower value 1 | S. cerevisiae deletion strains, locus YDL134C, strain PPH21, stronger effect = lower value 0.986 | S. cerevisiae deletion strains, locus YDL185W, strain tfp1, stronger effect = lower value 1 | S. cerevisiae deletion strains, locus YDL192W, strain arf1, stronger effect = lower value 0.982 | S. cerevisiae deletion strains, locus YDR101C, strain arx1, stronger effect = lower value 0.984 | S. cerevisiae deletion strains, locus YDR162C, strain NBP2, stronger effect = lower value 1 | S. cerevisiae deletion strains, locus YDR318W, strain mcm21, stronger effect = lower value 0.979 | S. cerevisiae deletion strains, locus YDR388W, stronger effect = lower value 0.976 | S. cerevisiae deletion strains, locus YDR502C, strain sam2, stronger effect = lower value 0.932 | S. cerevisiae deletion strains, locus YEL061C, strain CIN8, stronger effect = lower value 0.996 | S. cerevisiae deletion strains, locus YER110C, stronger effect = lower value 0.977 | S. cerevisiae deletion strains, locus YER155C, strain BEM2, stronger effect = lower value 0.978 | S. cerevisiae deletion strains, locus YER167W, strain BCK2, stronger effect = lower value 1 | S. cerevisiae deletion strains, locus YGL078C, strain dbp3, stronger effect = lower value 0.993 | S. cerevisiae deletion strains, locus YGL086W, strain mad1, stronger effect = lower value 0.97 | S. cerevisiae deletion strains, locus YGL248W, strain PDE1, stronger effect = lower value 0.99 | S. cerevisiae deletion strains, locus YGR135W, strain pre9, stronger effect = lower value 0.925 | S. cerevisiae deletion strains, locus YGR252W, strain gcn5, stronger effect = lower value 0.815 | S. cerevisiae deletion strains, locus YHR079C, strain IRE1 (second series), stronger effect = lower value 0.974 | S. cerevisiae deletion strains, locus YHR094C, strain hxt1, stronger effect = lower value 0.981 | S. cerevisiae deletion strains, locus YHR129C, strain ARP1, stronger effect = lower value 0.993 | S. cerevisiae deletion strains, locus YHR200W, strain rpn10, stronger effect = lower value 0.959 | S. cerevisiae deletion strains, locus YIL066C, strain RNR3, stronger effect = lower value 1 | S. cerevisiae deletion strains, locus YIL073C, strain SPO22, stronger effect = lower value 0.968 | S. cerevisiae deletion strains, locus YIL125W, strain kgd1, stronger effect = lower value 0.989 | S. cerevisiae deletion strains, locus YIR030C, strain dcg1, stronger effect = lower value 0.983 | S. cerevisiae deletion strains, locus YJL095W, strain BCK1, stronger effect = lower value 0.97 | S. cerevisiae deletion strains, locus YJL134W, strain LCB3, stronger effect = lower value 1 | S. cerevisiae deletion strains, locus YJL168C, strain set2, stronger effect = lower value 0.977 | S. cerevisiae deletion strains, locus YJL187C, strain SWE1 (second series), stronger effect = lower value 0.971 | S. cerevisiae deletion strains, locus YJR043C, strain POL32, stronger effect = lower value 0.967 | S. cerevisiae deletion strains, locus YKL009W, strain mrt4, stronger effect = lower value 0.985 | S. cerevisiae deletion strains, locus YKL068W, stronger effect = lower value 1 | S. cerevisiae deletion strains, locus YKL085W, strain MDH1 (second series), stronger effect = lower value 1.01 | S. cerevisiae deletion strains, locus YKL085W, strain MDH1, stronger effect = lower value 1.01 | S. cerevisiae deletion strains, locus YKR001C, strain vps1, stronger effect = lower value 0.97 | S. cerevisiae deletion strains, locus YLR039C, strain RIC1, stronger effect = lower value 1.03 | S. cerevisiae deletion strains, locus YLR058C, strain SHM2, stronger effect = lower value 1 | S. cerevisiae deletion strains, locus YLR102C, strain apc9, stronger effect = lower value 0.976 | S. cerevisiae deletion strains, locus YLR262C, strain YPT6, stronger effect = lower value 1.03 | S. cerevisiae deletion strains, locus YLR268W, strain sec22, stronger effect = lower value 0.973 | S. cerevisiae deletion strains, locus YLR371W, strain rom2, stronger effect = lower value 0.997 | S. cerevisiae deletion strains, locus YLR418C, strain cdc73, stronger effect = lower value 0.906 | S. cerevisiae deletion strains, locus YML016C, strain PPZ1, stronger effect = lower value 0.998 | S. cerevisiae deletion strains, locus YML032C, strain rad52, stronger effect = lower value 0.97 | S. cerevisiae deletion strains, locus YML124C, strain tub3, stronger effect = lower value 0.977 | S. cerevisiae deletion strains, locus YMR078C, strain ctf18, stronger effect = lower value 0.979 | S. cerevisiae deletion strains, locus YMR223W, strain ubp8, stronger effect = lower value 0.951 | [5] 0.987 | [6] 0.979 | S. cerevisiae deletion strains, locus YNL067W, strain RPL9B, stronger effect = lower value 0.983 | S. cerevisiae deletion strains, locus YNL233W, strain BNI4, stronger effect = lower value 0.955 | S. cerevisiae deletion strains, locus YNL250W, strain rad50, stronger effect = lower value 0.979 | S. cerevisiae deletion strains, locus YNL271C, strain bni1, stronger effect = lower value 0.999 | S. cerevisiae deletion strains, locus YNL298W, strain CLA4, stronger effect = lower value 1.02 | S. cerevisiae deletion strains, locus YNL307C, strain MCK1, stronger effect = lower value 0.961 | S. cerevisiae deletion strains, locus YNL322C, strain KRE1, stronger effect = lower value 0.991 | S. cerevisiae deletion strains, locus YNR052C, strain pop2, stronger effect = lower value 0.989 | S. cerevisiae deletion strains, locus YOL006C, strain TOP1, stronger effect = lower value 0.893 | S. cerevisiae deletion strains, locus YOL012C, strain htz1 1.08 | S. cerevisiae deletion strains, locus YOL147C, strain pex11, stronger effect = lower value 0.973 | S. cerevisiae deletion strains, locus YOR061W, strain CKA2, stronger effect = lower value 1.01 | S. cerevisiae deletion strains, locus YOR069W, strain VPS5, stronger effect = lower value 0.999 | S. cerevisiae deletion strains, locus YOR136W, strain idh2, stronger effect = lower value 0.981 | S. cerevisiae deletion strains, locus YOR144C, strain elg1, stronger effect = lower value 0.988 | S. cerevisiae deletion strains, locus YOR184W, strain ser1, stronger effect = lower value 0.978 | S. cerevisiae deletion strains, locus YOR316C, strain cot1, stronger effect = lower value 0.98 | S. cerevisiae deletion strains, locus YPR119W, strain clb2, stronger effect = lower value 0.96 | S. cerevisiae deletion strains, locus YPR141C, strain kar3, stronger effect = lower value 0.99 | S. cerevisiae deletion strains, locus YPR163C, strain tif3, stronger effect = lower value 0.984 | S. cerevisiae deletion strains, locus YPR167C, strain met16, stronger effect = lower value 0.961 | S. cerevisiae deletion strains, strain wtn01, stronger effect = lower value 0.973 | S. cerevisiae strains, strain wild type, stronger effect = lower value 0.99
active: S. cerevisiae deletion strains, locus YBR021W, strain FUR4, stronger effect = lower value 0.837

CCOC(=O)C12CC1/C(=N\O)c1ccccc1O2 (configuration not stated)
inactive: [11] 0.998 | [1] 1.05 | [2] 0.995 | [3] 1.02 | [4] 0.991 | S. cerevisiae deletion strains, locus YNL153C, strain GIM3, stronger effect = lower value 1.02 | [7] 1.02 | [8] 1.02 | [9] 1 | [10] 1.02
